Assay [1] in a line: qHTS assay to test for compound auto fluorescence at 535 nm (green) in HEK293 cells (AID 720680). (In qHTS, concentration-response curves come from the screen itself.)
Assay [2] in a line: qHTS assay to test for compound auto fluorescence at 460 nm (blue) in HEK293 cell free culture (AID 720681). The procedure, abridged:
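Test compounds were pinned into cell-free culture medium (DMEM with 10% FBS) and fluorescence was read directly at Ex/Em 405/460 nm. Signals were expressed as fluorescence equivalents of triamterene, with DMSO vehicle as control.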

Assay [3] can be described thus: qHTS assay to test for compound auto fluorescence at 590 nm (red) in HEK293 cell free culture (AID 720683). The procedure, abridged:
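Tox21 10K library compounds were pinned into cell-free DMEM with 10% FBS and fluorescence was read at excitation 540 nm. Activity is expressed as Rose Bengal sodium equivalency.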

The nature of assay [4]: qHTS assay to test for compound auto fluorescence at 590 nm (red) in HepG2 cell free culture (AID 720684). The procedure, abridged:
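Readout: intrinsic compound fluorescence at 590 nm emission after 540 nm excitation, scaled to Rose Bengal sodium. Matrix was cell-free MEM with 10% FBS; DMSO vehicle wells served as control.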

A short description of assay [5]: qHTS assay to test for compound auto fluorescence at 460 nm (blue) in HepG2 cell free culture (AID 720685). In short, it runs like this: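 Cell-free plates of MEM plus 10% FBS received 23 nL compound or DMSO vehicle; blue-channel (405/460 nm) intensity scored against triamterene as reference fluorophore.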
A short description of assay [6]: qHTS assay to test for compound auto fluorescence at 535 nm (green) in HepG2 cell free culture (AID 720686).
Assay [7] can be described thus: qHTS assay to test for compound auto fluorescence at 460 nm (blue) in HepG2 cells (AID 720687). In short, it runs like this: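 Cells (2,000/well in MEM with 10% FBS) attached overnight at 37 C, then were exposed to compound or DMSO for 1 hr at 37 C, 5% CO2. Fluorescence read at Ex/Em 405/460 nm, expressed as triamterene-equivalent signal.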
In assay [8] the target is Glucocorticoid receptor (Homo sapiens) (UniProt P04150). In words: qHTS assay to identify small molecule agonists of the glucocorticoid receptor (GR) signaling pathway (AID 720691; active means well fitted activation curve with a large enough effect in the signal ratio in the repeat runs, not every such curve was filed as active; the % refers to the signal ratio). To be noted: GR-bla HeLa, beta-lactamase reporter ratio, 18 h; activation: at 62.4 µM (top of the series). The procedure, abridged:
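HeLa GR-bla reporter line; cells pre-incubated 4 h, compound in DMSO 18 h at 37 C; LiveBLAzer B/G FRET substrate 2 h RT; fluorescence intensity read-out.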

Assay [9] has the same target. In words: qHTS assay to identify small molecule antagonists of the glucocorticoid receptor (GR) signaling pathway (AID 720692; active means well fitted inhibition curve with a large enough effect in the signal ratio in the repeat runs, not every such curve was filed as active; the % refers to the signal ratio). In short, it runs like this:
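Read-out: beta-lactamase FRET substrate fluorescence, 2 h at room temperature, in HeLa cells stably carrying a GRE-driven bla reporter. Compounds were co-incubated with 5 nM dexamethasone agonist (final) for 18 h at 37 C.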

A short description of assay [10]: qHTS assay to identify small molecule antagonists of the glucocorticoid receptor (GR) signaling pathway - cell viability counter screen (AID 720693). Further: nearly all actives have a fitted effect of over 55% in size. Further: potency means the concentration at half of the fitted maximal effect.
A short description of assay [11]: qHTS assay for identifying genotoxic compounds that show differential cytotoxicity against isogenic chicken DT40 cell lines with known DNA damage response pathways - wild type cell line (AID 743012). Further: nearly all actives have a fitted effect of over 60% in size. Further: potency means the concentration at half of the fitted maximal effect. The procedure, abridged: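 CellTiter-Glo luminescence readout of viability in wild type DT40 cells after 40 h compound exposure at 37 C/5% CO2; 300 cells/well; reagent incubated 30 min at room temperature before reading.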

The nature of assay [12]: qHTS assay for identifying genotoxic compounds that show differential cytotoxicity against isogenic chicken DT40 cell lines with known DNA damage response pathways - Rev3 mutant cell line (AID 743014). Further: nearly all actives have a fitted effect of over 55% in size. Further: potency means the concentration at half of the fitted maximal effect.
Assay [13] can be described thus: qHTS assay for identifying genotoxic compounds that show differential cytotoxicity against isogenic chicken DT40 cell lines with known DNA damage response pathways - Rad54/Ku70 mutant cell line (AID 743015). Further: nearly all actives have a fitted effect of over 60% in size. Further: potency means the concentration at half of the fitted maximal effect.
The nature of assay [14]: qHTS assay to identify small molecule antagonists of the androgen receptor (AR) signaling pathway - cell viability counter screen (AID 743033; further: nearly all actives have a fitted effect of over 45% in size).
The nature of assay [15]: qHTS assay to identify small molecule antagonists of the androgen receptor (AR) signaling pathway using the MDA cell line - cell viability counter screen (AID 743041; further: nearly all actives have a fitted effect of over 45% in size). The procedure, abridged:
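qHTS viability read-out; MDA-kb2 AR-luc; R1881-stimulated; 16 h exposure at 37C, 0% CO2; CellTiter-Fluor, 30 min; fluorescence intensity.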

The target in assay [16] is Androgen receptor (Homo sapiens) (UniProt P10275). In words: qHTS assay to identify small molecule antagonists of the androgen receptor (AR) signaling pathway (AID 743035; active means well fitted inhibition curve with a large enough effect in the signal ratio in the repeat runs, not every such curve was filed as active; the % refers to the signal ratio; further: potency means the concentration at half of the fitted maximal effect). In short, it runs like this: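 AR-bla HEK293 reporter cells; 4 h settle at 37C/5% CO2; compound + R1881 agonist, 16 h at 37C; LiveBLAzer B/G FRET substrate 2 h RT; fluorescence intensity read. qHTS format.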
Chain of Androgen receptor (Homo sapiens) (P10275 whole entry, looked up): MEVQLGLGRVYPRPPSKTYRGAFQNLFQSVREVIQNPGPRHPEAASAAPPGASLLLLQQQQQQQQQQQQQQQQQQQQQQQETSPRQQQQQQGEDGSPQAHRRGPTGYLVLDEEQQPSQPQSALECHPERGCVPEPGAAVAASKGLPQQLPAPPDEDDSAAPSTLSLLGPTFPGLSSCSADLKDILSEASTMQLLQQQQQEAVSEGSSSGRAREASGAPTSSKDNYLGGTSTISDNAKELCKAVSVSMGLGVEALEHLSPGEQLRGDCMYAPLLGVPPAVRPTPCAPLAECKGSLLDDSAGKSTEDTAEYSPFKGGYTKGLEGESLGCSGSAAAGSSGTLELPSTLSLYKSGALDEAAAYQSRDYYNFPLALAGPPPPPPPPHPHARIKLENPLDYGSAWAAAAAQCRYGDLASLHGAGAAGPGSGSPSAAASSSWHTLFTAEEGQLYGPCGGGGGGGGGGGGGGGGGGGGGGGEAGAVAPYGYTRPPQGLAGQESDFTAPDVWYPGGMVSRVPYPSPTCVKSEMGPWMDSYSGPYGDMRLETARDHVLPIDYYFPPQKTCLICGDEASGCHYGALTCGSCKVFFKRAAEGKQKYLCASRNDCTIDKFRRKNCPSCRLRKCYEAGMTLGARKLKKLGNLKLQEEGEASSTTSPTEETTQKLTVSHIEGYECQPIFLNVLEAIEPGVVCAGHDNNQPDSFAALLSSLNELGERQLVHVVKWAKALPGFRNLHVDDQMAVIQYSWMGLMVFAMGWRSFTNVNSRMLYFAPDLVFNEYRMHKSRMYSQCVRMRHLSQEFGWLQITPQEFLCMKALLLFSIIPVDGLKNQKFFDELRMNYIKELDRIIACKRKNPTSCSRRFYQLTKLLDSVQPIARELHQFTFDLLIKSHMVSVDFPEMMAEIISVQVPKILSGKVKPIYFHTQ

The target is the same in assay [17]. Briefly: qHTS assay to identify small molecule agonists of the androgen receptor (AR) signaling pathway using the MDA cell line (AID 743040; further: nearly all actives have a fitted effect of over 20% in size). The procedure, abridged: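 Agonist activity is measured as luciferase luminescence in human MDA-kb2 cells whose MMTV reporter responds to both AR and GR. Compounds in DMSO incubate 16 h at 37C, 0% CO2, and ONE-Glo is read after 30 min.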

Assay [18] has the same target. Briefly: qHTS assay to identify small molecule antagonists of the androgen receptor (AR) signaling pathway using the MDA cell line (AID 743042; further: nearly all actives have a fitted effect of over 55% in size). The procedure, abridged:
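MDA-kb2 cells (human breast carcinoma, stably carrying an MMTV-luciferase reporter responsive to AR and GR) were plated at 3,000 cells/well and preincubated 5 hr at 37C, then given compound plus R1881 agonist for 16 h. ONE-Glo luminescence was read.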

Assay [19] in a line: qHTS assay to test for compound auto fluorescence at 535 nm (green) in HEK293 cell free culture (AID 720682). In short, it runs like this:
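No cells present: wells hold DMEM supplemented with 10% FBS, into which compound or vehicle is pinned. Green emission is then recorded (485 nm excitation, 535 nm emission) and scaled to fluorescein.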

This is an account of results in PubChem BioAssay (Tox21).

Results filed as inconclusive are left out. Activity calls are given as the source filed them. Unless noted, the call rests on the fitted dose curve; in most records, active means well fitted curve in the direction sought with a large enough effect in the repeat runs; inconclusive means weak or mixed curves; inactive means no such curve, though single readings can be large; an effect the other way counts as inactive or inconclusive.

Chain of Glucocorticoid receptor (Homo sapiens) (P04150 whole entry, looked up): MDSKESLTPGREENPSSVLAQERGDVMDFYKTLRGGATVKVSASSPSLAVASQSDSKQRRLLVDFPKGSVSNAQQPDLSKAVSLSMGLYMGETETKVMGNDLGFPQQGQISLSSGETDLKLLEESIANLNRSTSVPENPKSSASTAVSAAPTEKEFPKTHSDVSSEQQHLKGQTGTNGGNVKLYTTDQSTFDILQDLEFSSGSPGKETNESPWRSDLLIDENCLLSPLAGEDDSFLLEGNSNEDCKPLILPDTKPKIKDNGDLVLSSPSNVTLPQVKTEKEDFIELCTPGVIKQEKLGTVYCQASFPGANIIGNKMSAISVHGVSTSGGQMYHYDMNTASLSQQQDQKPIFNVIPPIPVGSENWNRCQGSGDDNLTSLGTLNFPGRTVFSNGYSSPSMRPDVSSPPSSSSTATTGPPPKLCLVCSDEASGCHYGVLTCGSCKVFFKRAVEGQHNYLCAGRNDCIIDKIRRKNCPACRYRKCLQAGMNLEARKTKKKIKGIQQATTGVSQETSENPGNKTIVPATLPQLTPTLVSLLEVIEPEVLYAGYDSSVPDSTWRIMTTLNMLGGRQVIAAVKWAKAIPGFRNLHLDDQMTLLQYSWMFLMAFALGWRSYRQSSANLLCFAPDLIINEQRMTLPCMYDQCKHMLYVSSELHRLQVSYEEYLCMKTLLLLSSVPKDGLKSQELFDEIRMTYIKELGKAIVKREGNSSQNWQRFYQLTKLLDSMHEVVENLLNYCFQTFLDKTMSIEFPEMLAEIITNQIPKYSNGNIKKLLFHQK

Turning to `C=CCN1C(=O)C(CC(C)C)NC1=S` (stereo not given), the result in assay [1], in assay [3] and in assay [4] was inactive. Moreover, the Potency entry in assay [2], in assay [5], in assay [6], in [7], in [8] and in [9] was “inactive” in each case. The Potency result in [10], in [11], in [12], in assay [13], in assay [14] and in assay [15] was “inactive” in each case.

Take `CC(C)OC(=O)Nc1ccc2nc(-c3cscn3)[nH]c2c1`: the call in assay [1], in assay [3] and in assay [4] was inactive. In addition, the Potency result in assay [2], in assay [5], in assay [6], in assay [7], in assay [10] and in assay [14] was “inactive” in each case. The Potency entry in assay [17], in assay [15] and in assay [18] was “inactive” in each case. Also, the Potency in [11] is 1.68 µM (active); in [13], 2.37 µM (active); in assay [16], 4.25 µM (active).

As for `O=C(O)c1cc2cc(Cc3cccnc3)ccc2o1`, the compound was classed as inactive in assay [1], in assay [19], in [3] and in assay [4]. Further, the Potency entry in assay [5], in assay [6], in assay [7], in [8], in assay [9] and in assay [10] was “inactive” in each case. The Potency entry in assay [11], in [12], in [14] and in assay [15] was “inactive” throughout.

In the case of `CCCCCCCCCCCCN1CCCC1=O`, the compound was called inactive in assay [1], in assay [3] and in assay [4]. In addition, the Potency entry in assay [2], in [5], in assay [6], in assay [7], in assay [14] and in [15] was “inactive” in each case. Further, the Potency in [10] was 43.6 µM (active); in assay [11] it was 24.3 µM (active); in assay [12], 30.6 µM (active); in assay [13], 30.6 µM (active).

As for `CCN(CC)C(=O)c1cccnc1`, the compound was called inactive in assay [1], in assay [19], in assay [3] and in assay [4]. The Potency result in assay [5], in [6], in assay [7], in assay [8], in assay [9] and in assay [10] was “inactive” each time. Further, the Potency entry in [11], in assay [13], in assay [14] and in assay [15] was “inactive” each time.

Turning to `CNC(=O)OCc1cccc(COC(=O)NC)n1`, the call in [1], in assay [3] and in assay [4] was inactive. Moreover, the Potency entry in assay [2], in assay [5], in assay [6], in [7], in [8] and in [9] was “inactive” throughout. For the same compound, the Potency result in assay [10], in assay [11], in assay [12], in assay [13], in [14] and in assay [15] was “inactive” each time.

As for `O=C[C@H](O)[C@@H](O)[C@@H](O)[C@H](O)CO`, the call in [1] and in [3] was inactive. For the same compound, the Potency result in assay [2], in assay [5], in [6], in assay [7], in [8] and in assay [9] was “inactive” throughout. Moreover, the Potency entry in assay [10], in assay [11], in assay [12], in assay [13], in [14] and in assay [15] was “inactive” in each case.
